Values joined by “and” are separate entries in the source; they are usually repeats but may differ in a detail not shown here. Identical values can stand only once. Inconclusive results are not listed. Active and inactive are the calls of the source. Unless noted, the call rests on the fitted dose curve; in most records, active means well fitted curve in the direction sought with a large enough effect; inconclusive means small, poorly fitted or top-dose-only effect, or another doubt; inactive means no such curve, though single readings can be large; an effect the other way counts as inactive or inconclusive.

These results are taken from PubChem BioAssay (NCATS).

Test [1] addresses Vitamin D3 receptor (Homo sapiens) (UniProt P11473). The test is described as follows: qHTS assay for small molecule agonists of vitamin D receptor signaling (AID 588543; calls by dose curve;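 further: 0% = DMSO basal and 100% = reference agonist control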). Put shortly: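 qHTS in agonist mode: compound titrations stimulate a VDR-driven β-lactamase reporter in HEK293T cells over 16 h at 37 °C. Response normalized to 50 nM 1α,25-dihydroxyvitamin D3 = 100%, DMSO = 0%; Hill fitting gives EC50 and maximal response.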
A general note: In qHTS, concentration-response curves come from the screen itself.

In test [2] the target is Thyroid hormone receptor beta (Homo sapiens) (UniProt P10828). The test is described as follows: qHTS assay for small molecule agonists of thyroid hormone receptor beta signaling (AID 588545; calls by dose curve; further: potency means the concentration at half of the fitted maximal effect). In a few lines:
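HEK 293 TR-UAS-bla; agonist mode; 18 hrs, 37 C; CCF4, ex 405/em 460 and 530 nm; norm. T3 10 nM = 100%, DMSO = 0%; Hill fit → EC50, efficacy.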

Test [3] is described as follows: qHTS assay for environmental chemicals that activate the Aryl hydrocarbon Receptor (AhR) signaling pathway (AID 651777). Further: % of control where 0% means no effect; nearly all actives have a fitted effect of over 15% in size. As to conditions: 1A2-DRE human hepatoma cells, luciferase, 24 h; activation: stronger effect = higher value. Put shortly:
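Human hepatoma 1A2-DRE cells, stably carrying a dioxin response element and CYP1A2 promoter driving luciferase, were exposed to compounds for 24 hr at 37 C and 5% CO2. Luciferase signal was then read after 30 min One-Glo at room temperature.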

The target of test [4] is Peroxisome proliferator-activated receptor alpha (Homo sapiens) (UniProt Q07869). Kind of test: qHTS assay for small molecule agonists of the peroxisome proliferator-activated receptor alpha (PPARalpha) signaling pathway (AID 651778). Further: % of control where 0% means no effect. As to conditions: PathHunter PPARalpha complementation, chemiluminescence, 6 h; max response: stronger effect = higher value. In a few lines: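 Enzyme-fragment complementation assay in which ligand-bound PPARalpha translocates and forms an active enzyme that generates chemiluminescence. Cells were plated overnight, exposed to compound for 6 hr at 37 C, and then given detection reagent for 60 min at room temperature.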

Test [5] in a line: qHTS assay for small molecule agonists of the antioxidant response element (ARE) signaling pathway measured by Nrf2-dependant transcriptional activity - cell viability counter screen (AID 720653; active means well fitted curve in the direction sought with a large enough effect in the repeat runs; an effect the other way counts as inactive or inconclusive; further: on the % scale 0 is the no-effect control and ±100 the full control effect). As to conditions: ARE-bla HepG2 viability, CellTiter-Glo ATP luminescence, 16 h; max response: stronger effect = lower value. In a few lines:
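ARE-bla HepG2 cells treated with compounds for 16 h at 37C; this counter screen measures viability as intracellular ATP by CellTiter-Glo luminescence after 30 min at room temperature.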

Test [6] is described as follows: qHTS assay for cell viability of HEK293 cells (AID 743288). Further: nearly all actives have a fitted effect of over 50% in size. Further: potency means the concentration at half of the fitted maximal effect. On max response: on the % scale 0 is the no-effect control and ±100 the full control effect. As to conditions: ATP luminescence (CellTiter-Glo), 18 h; max response: stronger effect = lower value. In a few lines:
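The Tox21 protocol used parental HEK293 cells treated for 18 h at 37 C with compounds delivered by pintool; ATP-coupled luminescence after 30 min at room temperature gave viability.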

The target in test [7] is Nuclear receptor subfamily 1 group I member 2 (Rattus norvegicus) (UniProt Q9R1A7). Kind of test: qHTS assay for small molecule activators of the rat pregnane X receptor (rPXR) signaling pathway (AID 651751; call rule not given here; further: 0% is about no effect). As to conditions: rPXR reporter cells, luciferase (One-Glo), 24 h.
A short description of test [8]: qHTS assay for small molecule activators of the p53 signaling pathway (AID 651743; active means well fitted activation curve with a large enough effect in the signal ratio, not every such curve was filed as active; the % refers to the signal ratio; further: potency means the concentration at half of the fitted maximal effect; on activation: series mostly up to about 92 µM; % of control where 0% means no effect). As to conditions: HCT-116 p53RE-bla, beta-lactamase FRET ratio, 16 h; activation: stronger effect = higher value. Put shortly:
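HCT-116 p53RE-bla, 4,000 cells/well; 5 h settle; cpd/DMSO 16 h, 37 C; LiveBLAzer B/G 2 h RT; fluorescence intensity.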

Test [9] can be described thus: qHTS assay for small molecule activators of the nuclear factor-kappa B (NF-kB) signaling pathway (AID 651749; active means well fitted activation curve with a large enough effect in the signal ratio; the % refers to the signal ratio; further: potency means the concentration at half of the fitted maximal effect; on activation: series mostly up to about 77 µM; % of control where 0% means no effect). As to conditions: NF-kB-bla ME-180 cells, beta-lactamase FRET ratio, 16 h; activation: stronger effect = higher value. Put shortly:
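Incubation lasted 16 hr at 37C in 5% CO2 after 23 nL compound addition to ME-180 NF-kB-bla cells. Activation appears as beta-lactamase-mediated FRET loss.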

A short description of test [10]: qHTS assay for cell viability of the p53RE-bla HCT-116 cell line (AID 743292). Further: nearly all actives have a fitted effect of over 55% in size. Further: potency means the concentration at half of the fitted maximal effect. Put shortly: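 CellSensor p53RE-bla HCT-116 cells, 4,000/well, preincubated 5 h at 37 C, then exposed to compounds in DMSO for 16 h at 37 C. Viability read as CellTiter-Glo luminescence (intracellular ATP) after 30 min at room temperature.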
Test [11] addresses Glucocorticoid receptor (Homo sapiens) (UniProt P04150). Kind of test: qHTS assay for small molecule agonists of glucocorticoid receptor signaling (AID 588532; active means well fitted curve in the direction sought with a large enough effect in the signal ratio, with a control signal flat; the % refers to the signal ratio;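 further: 100% = dexamethasone at 0.1 µM and 0% = DMSO only wells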). As to conditions: HeLa MMTV-bla, beta-lactamase ratio, agonist, 18 h; stronger effect = higher value; percent of dexamethasone control, DMSO zero. Put shortly: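 MMTV-bla HeLa beta-lactamase reporter cells in 1% charcoal/dextran FBS medium, compounds up to 92 uM for 18 h at 37 C, CCF4 readout; normalized to 0.1 uM dexamethasone (100%), EC50 and efficacy from Hill fits.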

Test [12] concerns the target Vitamin D3 receptor (Homo sapiens) (UniProt P11473). The test is described as follows: qHTS assay for small molecule antagonists of vitamin D receptor signaling (AID 588541; calls by dose curve; further: potency means the concentration at half of the fitted maximal effect). Put shortly: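 VDR-UAS-bla HEK293T cells in 2% charcoal-stripped FBS were stimulated with 1-alpha,25-dihydroxyvitamin D3 (3 nM final) plus compound for 16 h at 37 C. The beta-lactamase CCF4 readout was normalized to 50 nM agonist and DMSO, and Hill fits gave IC50.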

Test [13] is described as follows: qHTS assay for small molecule agonists of the antioxidant response element (ARE) signaling pathway measured by Nrf2-dependant transcriptional activity (AID 720636; active means well fitted curve in the direction sought with a large enough effect in the repeat runs; an effect the other way counts as inactive or inconclusive; further: potency means the concentration at half of the fitted maximal effect; on activation: % of control where 0% means no effect). In a few lines: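 ARE-luc HepG2 cells carrying an Nrf2-responsive luciferase reporter were plated in medium with 1% dialyzed FBS, left 6 hr at 37 C to attach, then exposed to compound for 16 hr. Luciferase luminescence was read after ONE-Glo addition.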

Test [14] is described as follows: qHTS assay for small molecule activators of the human pregnane X receptor (PXR) signaling pathway (AID 720659; call rule not given here; further: 0% is about no effect).
In test [15] the target is Glucocorticoid receptor (Homo sapiens) (UniProt P04150). The test is described as follows: qHTS assay for small molecule antagonists of glucocorticoid receptor signaling (AID 588533; active means well fitted inhibition curve with a large enough effect in the signal ratio, with a control signal flat, not every such curve was filed as active; the % refers to the signal ratio; further: on the % scale 0 is the no-effect control and ±100 the full control effect). In a few lines: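 Antagonist-mode qHTS: compound titrations added to GRE-bla HeLa cells, then dexamethasone 2 nM final; 18 h, 37 C. CCF4 FRET fluorescence normalized to dexamethasone and DMSO; IC50 from Hill fit.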

Test [16] is described as follows: qHTS assay for small molecule antagonists of peroxisome proliferator-activated receptor delta signaling (AID 588535; active means well fitted inhibition curve with a large enough effect in the signal ratio, with a control signal flat, not every such curve was filed as active; the % refers to the signal ratio;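 on max response: cells co-treated with a PPAR-delta agonist as stimulator during compound exposure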). The note with it: HEK293T PPARd-UAS-bla, beta-lactamase FRET ratio, 18 h; 460 nm channel. Put shortly: (§1)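 Cells were seeded at 4000 per well in assay medium containing 2% charcoal/dextran FBS and held 5 hrs at 37 C. Compounds were then added for 18 hrs. CCF4 substrate was applied for 2 hrs at room temperature before fluorescence reading.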

For test [17], the target named is Peroxisome proliferator-activated receptor delta (Homo sapiens) (UniProt Q03181). The description is as above. Put shortly:
as §1

Test [18] is described as follows: qHTS assay for small molecule antagonists of retinoid X receptor alpha signaling (AID 588546; active means well fitted inhibition curve with a large enough effect in the signal ratio, with a control signal flat, not every such curve was filed as active; the % refers to the signal ratio;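 further: cells stimulated with 9-cis-retinoic acid as agonist; on the % scale 0 is the no-effect control and ±100 the full control effect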). The note with it: HEK293T RXRa-UAS-bla, beta-lactamase ratio, antagonist mode; measured here: W530 green channel, cytotoxicity proxy. In a few lines:
(§2)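 Beta-lactamase reporter inhibition, read as CCF4 fluorescence ratio (ex 405, em 460/530 nm) after 2 h at RT. HEK293T UAS-bla cells, 2500/well, were stimulated with 9-cis-RA at 500 or 100 nM final alongside test compound for 18 h at 37 C.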

The target in test [19] is Retinoic acid receptor RXR-alpha (Homo sapiens) (UniProt P19793). The description is as above. As to conditions: HEK293T RXRa-UAS-bla, beta-lactamase ratio, antagonist mode. Put shortly: as §2
Test [20] shares this target. The test is described as follows: qHTS assay for small molecule agonists of retinoid X receptor alpha signaling (AID 588544; calls by dose curve;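 further: 0% = DMSO basal wells and 100% = reference agonist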).

Thyroid hormone receptor beta (Homo sapiens), sequence (P10828 whole entry, looked up): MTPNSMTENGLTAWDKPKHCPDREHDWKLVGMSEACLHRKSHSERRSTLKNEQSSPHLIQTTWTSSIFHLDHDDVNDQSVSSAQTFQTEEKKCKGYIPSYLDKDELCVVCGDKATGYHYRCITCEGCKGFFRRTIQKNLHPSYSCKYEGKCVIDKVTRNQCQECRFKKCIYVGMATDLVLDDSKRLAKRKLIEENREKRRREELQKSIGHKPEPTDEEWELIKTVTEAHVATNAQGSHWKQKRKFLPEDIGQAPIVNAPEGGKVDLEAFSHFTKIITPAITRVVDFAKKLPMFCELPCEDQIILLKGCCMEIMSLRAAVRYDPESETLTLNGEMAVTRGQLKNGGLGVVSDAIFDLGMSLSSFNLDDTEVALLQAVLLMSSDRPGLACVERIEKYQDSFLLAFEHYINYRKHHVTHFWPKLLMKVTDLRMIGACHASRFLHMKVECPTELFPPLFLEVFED
Glucocorticoid receptor (Homo sapiens), sequence (P04150 whole entry, looked up): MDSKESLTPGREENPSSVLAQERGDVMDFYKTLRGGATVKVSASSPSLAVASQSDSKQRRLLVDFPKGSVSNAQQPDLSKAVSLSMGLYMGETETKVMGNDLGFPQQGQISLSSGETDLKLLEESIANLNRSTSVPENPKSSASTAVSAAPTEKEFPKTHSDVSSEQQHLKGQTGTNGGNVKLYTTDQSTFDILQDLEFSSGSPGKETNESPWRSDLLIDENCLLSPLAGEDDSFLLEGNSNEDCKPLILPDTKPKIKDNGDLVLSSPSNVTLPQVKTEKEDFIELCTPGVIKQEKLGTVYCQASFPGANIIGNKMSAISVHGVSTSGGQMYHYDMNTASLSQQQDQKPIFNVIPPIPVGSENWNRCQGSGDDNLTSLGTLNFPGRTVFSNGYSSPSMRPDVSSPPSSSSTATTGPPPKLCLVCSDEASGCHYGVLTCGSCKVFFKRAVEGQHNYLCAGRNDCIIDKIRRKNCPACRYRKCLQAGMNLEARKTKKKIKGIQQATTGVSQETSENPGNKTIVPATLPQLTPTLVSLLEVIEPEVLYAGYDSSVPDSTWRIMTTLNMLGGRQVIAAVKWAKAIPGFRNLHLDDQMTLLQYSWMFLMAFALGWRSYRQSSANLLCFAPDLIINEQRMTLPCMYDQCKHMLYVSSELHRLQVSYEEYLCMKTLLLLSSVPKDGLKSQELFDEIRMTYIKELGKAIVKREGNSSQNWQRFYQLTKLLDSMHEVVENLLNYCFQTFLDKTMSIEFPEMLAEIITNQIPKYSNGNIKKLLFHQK
Retinoic acid receptor RXR-alpha (Homo sapiens), sequence (P19793 whole entry, looked up): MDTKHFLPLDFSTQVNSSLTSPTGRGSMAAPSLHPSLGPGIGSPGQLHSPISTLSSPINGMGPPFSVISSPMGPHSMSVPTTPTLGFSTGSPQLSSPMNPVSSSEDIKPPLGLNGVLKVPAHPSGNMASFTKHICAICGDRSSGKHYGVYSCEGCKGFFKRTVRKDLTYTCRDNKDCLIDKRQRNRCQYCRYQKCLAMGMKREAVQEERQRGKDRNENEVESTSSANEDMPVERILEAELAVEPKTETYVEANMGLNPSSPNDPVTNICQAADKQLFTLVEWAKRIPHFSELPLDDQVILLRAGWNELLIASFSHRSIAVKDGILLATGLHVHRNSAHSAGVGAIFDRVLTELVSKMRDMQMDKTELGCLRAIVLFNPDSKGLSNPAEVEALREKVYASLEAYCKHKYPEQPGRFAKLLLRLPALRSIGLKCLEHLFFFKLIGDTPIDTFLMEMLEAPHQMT
Peroxisome proliferator-activated receptor delta (Homo sapiens), sequence (Q03181 whole entry, looked up): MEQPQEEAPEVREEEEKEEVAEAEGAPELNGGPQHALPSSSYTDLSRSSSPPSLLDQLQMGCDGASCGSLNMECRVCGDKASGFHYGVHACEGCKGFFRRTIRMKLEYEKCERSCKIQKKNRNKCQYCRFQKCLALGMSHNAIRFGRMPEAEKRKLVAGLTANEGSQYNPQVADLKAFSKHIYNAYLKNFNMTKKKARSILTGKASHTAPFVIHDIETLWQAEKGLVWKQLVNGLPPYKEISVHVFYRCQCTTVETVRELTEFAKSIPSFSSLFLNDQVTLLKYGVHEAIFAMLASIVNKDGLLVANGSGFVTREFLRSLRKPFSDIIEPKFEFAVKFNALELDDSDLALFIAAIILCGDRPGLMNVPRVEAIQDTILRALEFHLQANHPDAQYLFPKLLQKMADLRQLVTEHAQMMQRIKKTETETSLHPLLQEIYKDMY
Vitamin D3 receptor (Homo sapiens), sequence (P11473 whole entry, looked up): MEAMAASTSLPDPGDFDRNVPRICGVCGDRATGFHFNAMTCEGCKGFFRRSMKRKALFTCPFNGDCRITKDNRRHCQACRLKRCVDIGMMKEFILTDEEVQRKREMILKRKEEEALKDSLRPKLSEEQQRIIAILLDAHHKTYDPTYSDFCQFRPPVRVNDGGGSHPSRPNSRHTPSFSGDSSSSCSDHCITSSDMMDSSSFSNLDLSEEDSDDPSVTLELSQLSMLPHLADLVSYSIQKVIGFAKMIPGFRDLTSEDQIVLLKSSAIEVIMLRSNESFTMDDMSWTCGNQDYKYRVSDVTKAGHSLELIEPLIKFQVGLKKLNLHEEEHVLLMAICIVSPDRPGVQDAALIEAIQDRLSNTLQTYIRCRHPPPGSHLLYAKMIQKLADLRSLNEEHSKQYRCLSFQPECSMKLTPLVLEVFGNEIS
Nuclear receptor subfamily 1 group I member 2 (Rattus norvegicus), sequence (Q9R1A7 whole entry, looked up): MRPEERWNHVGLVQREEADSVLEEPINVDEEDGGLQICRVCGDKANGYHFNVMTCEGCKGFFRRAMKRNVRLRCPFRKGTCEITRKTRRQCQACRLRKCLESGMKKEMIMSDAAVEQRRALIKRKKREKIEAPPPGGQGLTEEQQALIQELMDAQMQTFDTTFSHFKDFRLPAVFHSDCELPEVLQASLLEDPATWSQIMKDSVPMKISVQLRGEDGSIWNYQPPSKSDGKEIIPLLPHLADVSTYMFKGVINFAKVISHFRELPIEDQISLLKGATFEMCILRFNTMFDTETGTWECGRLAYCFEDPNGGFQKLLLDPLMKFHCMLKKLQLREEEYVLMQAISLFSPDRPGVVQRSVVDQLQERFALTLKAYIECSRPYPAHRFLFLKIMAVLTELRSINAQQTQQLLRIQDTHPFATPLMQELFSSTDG
Peroxisome proliferator-activated receptor alpha (Homo sapiens), sequence (Q07869 whole entry, looked up, the tested form may be a part): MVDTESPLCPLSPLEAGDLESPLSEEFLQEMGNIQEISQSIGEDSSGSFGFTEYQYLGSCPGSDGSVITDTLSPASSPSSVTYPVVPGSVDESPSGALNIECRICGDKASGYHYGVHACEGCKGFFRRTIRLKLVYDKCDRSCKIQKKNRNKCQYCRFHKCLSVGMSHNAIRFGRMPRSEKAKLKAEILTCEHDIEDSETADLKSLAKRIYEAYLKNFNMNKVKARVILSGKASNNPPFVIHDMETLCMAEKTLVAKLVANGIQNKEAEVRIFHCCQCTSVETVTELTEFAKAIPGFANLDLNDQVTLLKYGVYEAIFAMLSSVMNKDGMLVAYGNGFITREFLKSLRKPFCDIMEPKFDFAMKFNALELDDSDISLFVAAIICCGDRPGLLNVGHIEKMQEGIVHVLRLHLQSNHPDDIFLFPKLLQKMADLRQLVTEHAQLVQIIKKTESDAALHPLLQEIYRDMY

In the case of `S=C([S-])NCCNC(=S)[S-].S=C([S-])NCCNC(=S)[S-].[Mn+2].[Zn+2]`, the result in test [1] was inactive. In addition, the Potency result in test [2] was “inactive”. The activation in [3] is 0.587% (inactive). The max response in [4] is -4.1% (inactive); in test [5], 17.6% (inactive); in test [6], 2.96% (inactive); in test [7], -11.1% (inactive).

`CN(C)c1ccc(C(c2ccccc2)c2ccc(N(C)C)cc2)cc1`: the activation in [8] was -0.413% (inactive); in [9], 5.79% (inactive); in [3], 1.41% (inactive). Further, the max response in test [4] was -1.55% (inactive); in test [5], -16.8% (inactive); in [6], -22.1% (inactive); in test [7] it was 5.9% (inactive). Also, in [10], the Potency entry is “inactive”.

Regarding `C=CC(=O)OCCOCC(CC)(COCCOC(=O)C=C)COCCOC(=O)C=C`, the activation in test [11] is -19.8% (inactive); in test [8], 14.9% (inactive); in test [3] it was 5.29% (inactive). For the same molecule, the Potency was 28.2 µM (active) in [12], 21.7 µM (active) in test [13] and 39.8 µM (active) in [6]. Moreover, the outcome in [1] and in test [14] was inactive. Moreover, the values for the max response in [4] and in test [5] were -0.796% (inactive) and -10.9% (inactive), respectively.

For the molecule `c1cc2ccc3ccc4ccc5cccc6c(c1)c2c3c4c56`, the values for the Potency in [2], in [8] and in test [9] were 25.1 µM (active), 35.5 µM (active) and 39.8 µM (active), respectively. Moreover, the activation in test [3] is 6.27% (inactive). Also, the max response was -2.73% (inactive) in test [4], -17.1% (inactive) in [5], -3.62% (inactive) in test [6] and 0.241% (inactive) in [7]. The Potency result in test [10] was “inactive”.

On to `Brc1ccc(Oc2ccc(Br)cc2)cc1`, for which the Potency result in test [15], in [17], in test [12], in test [2], in test [13] and in test [10] was “inactive” each time. The max response in [16] was 0.317%; in test [18] it was -2.23%; in test [4], 4.27% (inactive); in [5], -9.27% (inactive); in test [6], -10% (inactive); in test [7], -1.1% (inactive). Further, the result in test [1] and in test [14] was inactive. In addition, the activation in test [8] is 0.901% (inactive).

With `Nc1ccc(Nc2ccccc2)cc1`, the Potency result in test [15] and in [10] was “inactive” each time. Besides, the max response was -6.58% in test [18]; -27.9% (inactive) in [19]; -0.422% (inactive) in test [4]; -17.7% (inactive) in test [6]; 8.87% (inactive) in test [7]. Further, the activation was 0.195% (inactive) in test [9] and 5.3% (inactive) in test [3].

As for `O=C(Cl)c1cccc(C(=O)Cl)c1`, the Potency result in [15], in [17], in [12], in [20], in test [13] and in test [10] was “inactive” in each case. Also, the max response in test [16] is -11.7%; in test [18] it was -3.89%; in test [19], -13.1% (inactive); in test [5], 5.28% (inactive); in test [6], -6.55% (inactive); in test [7], -0.886% (inactive). The call in [1] and in test [14] was inactive. Moreover, the activation in test [8] is -3.51% (inactive); in test [3], -0.235% (inactive).

For `OCCOCCOCCOCCOCCO`, the max response is -16.8% in test [16]; -8.78% in test [18]; 0.858% (inactive) in test [19]; -1.15% (inactive) in test [4]; -9.49% (inactive) in [5]; -4.24% (inactive) in test [6]. The Potency result in test [17], in test [12], in [20], in test [2] and in test [10] was “inactive” each time. Besides, in test [1], the result was inactive. Moreover, in test [8], the activation was 2.86% (inactive).

For `CC/C(=C(\c1ccc(O)cc1)c1ccc(OCCN(C)C)cc1)c1ccccc1`, the activation in test [11] is -2.75% (inactive); in [3], -12.4% (inactive). Moreover, the max response in test [4] was -2.87% (inactive). In addition, the values for the Potency in test [6] and in test [10] were 25.1 µM (active) and 39.8 µM (active), respectively.

Consider `O=c1oc(=O)c2cc3c(=O)oc(=O)c3cc12`, for which the max response in test [16] was 11%; in test [18], 2.24%; in test [19], -12.6% (inactive); in test [4], -1.48% (inactive); in test [5] it was -10.8% (inactive); in test [6], -11.4% (inactive). The max response in test [7] is -1.16% (inactive). Besides, the Potency result in [17], in test [12], in test [20], in [2], in [13] and in test [10] was “inactive” in each case. Besides, the molecule was classed as inactive in [1] and in [14]. Further, the activation in [9] is -1.97% (inactive); in test [3], 0.0535% (inactive).

As for `CCCOC(=O)NCCCN(C)C`, the Potency entry in test [12], in test [2], in [13] and in test [10] was “inactive” each time. The molecule was called inactive in [1] and in test [14]. The max response is -8.13% in test [18]; 1.48% (inactive) in test [19]; -0.73% (inactive) in test [4]; -5.96% (inactive) in test [5]; -0.93% (inactive) in test [6]; 8.36% (inactive) in test [7]. Also, the activation was -1.96% (inactive) in [8] and 2.96% (inactive) in [3].

Take `S=C([S-])NCCNC(=S)[S-].[Mn+2]`: the Potency result in test [15], in [2] and in test [10] was “inactive” each time. For the same molecule, the activation in test [3] is 2.64% (inactive) and 10.8% (inactive). For the same molecule, the max response in [4] was -2% (inactive) and -3.91% (inactive); in test [6], -16.3% (inactive); in test [7], -0.103% (inactive) and -4.92% (inactive).
